Assay results reported in PubChem BioAssay (NCATS).
Results filed as inconclusive are left out. Entries that show only a call come without a potency. Values without a mark were called inactive. Active and inactive are the calls of the source. Calls come from the whole dose curve; as a rule, active = well fitted curve in the direction sought with a large enough effect; inconclusive = small, poorly fitted or top-dose-only effect, or another doubt; inactive = no such curve, though single readings can be large; an effect the other way counts as inactive or inconclusive.

Experiments:
[1] = target: Cellular tumor antigen p53 (Homo sapiens) (UniProt P04637); experiment: Primary qHTS for small molecule compounds that upregulate eGFP-tagged delta133p53alpha (in N-terminal) cells. (AID 2060322); details: NCI-H358 eGFP-delta133p53alpha fluorescence, 24 h; activation: stronger effect = higher value; note: nearly all actives have a fitted effect of over 75% in size; note: potency is the fitted concentration of half-maximal effect; for activation: series mostly up to about 56 µM
How it was run: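 NCI-H358 cells pre-induced 24 h with 10 ng/ml doxycycline to express N-terminal eGFP-delta133p53alpha, then dosed 24 h at 37C without doxycycline; fixed, Hoechst-stained, GFP intensity by laser scanning cytometry, normalized to DMSO (0%) and 57.5 uM 5-azacytidine (100%).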

[2] = target: Aldehyde dehydrogenase, mitochondrial (Homo sapiens) (UniProt P05091); experiment: qHTS for Inhibitors of the Aldehyde Dehydrogenase Family (ALDH2) Primary screen (AID 2061308); note: nearly all actives have a fitted effect of over 55% in size
[3] = target: Retinaldehyde dehydrogenase 3 (Homo sapiens) (UniProt P47895); experiment: qHTS for Inhibitors of the Aldehyde Dehydrogenase Family (ALDH1A3) Primary screen (AID 2061315); note: potency is the fitted concentration of half-maximal effect

Sequence of Cellular tumor antigen p53 (Homo sapiens) (P04637 whole entry, looked up): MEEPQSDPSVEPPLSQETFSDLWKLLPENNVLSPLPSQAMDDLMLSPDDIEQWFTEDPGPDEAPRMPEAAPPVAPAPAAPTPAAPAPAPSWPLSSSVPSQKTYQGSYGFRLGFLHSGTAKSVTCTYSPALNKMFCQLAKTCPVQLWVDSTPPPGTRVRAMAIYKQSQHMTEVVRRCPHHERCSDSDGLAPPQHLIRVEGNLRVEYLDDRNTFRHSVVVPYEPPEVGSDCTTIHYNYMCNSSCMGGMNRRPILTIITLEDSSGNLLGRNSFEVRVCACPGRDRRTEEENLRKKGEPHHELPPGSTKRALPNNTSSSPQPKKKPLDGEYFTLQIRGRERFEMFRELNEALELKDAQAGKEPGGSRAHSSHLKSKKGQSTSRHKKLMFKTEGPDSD

SMILES	activation [1] [%]	activity change, negative = inhibition [2]	activity change, negative = inhibition [3]	Potency [2]	Potency [3]	Potency [1]
C/C=C(/C)C(=O)OC1CC(C)(C)CC2C3=CCC4C5(C)CCC(O[C@@H]6O[C@H](C(=O)O)[C@@H](O)[C@H](O)[C@H]6O[C@@H]6O[C@H](CO)[C@H](O)[C@H](O[C@@H]7OC[C@H](O)[C@H](O)[C@H]7O[C@@H]7O[C@H](CO)[C@@H](O)[C@H](O)[C@H]7O)[C@H]6O)C(C)(C)C5CCC4(C)C3(C)C(O)C(O)C12CO (stereo partly drawn)	0.893	-0.94% [at 11.2 µM]	-6.72% [at 11.2 µM]	–	–	–
C[C@@]1(O)[C@H](O)[C@@H](CO)O[C@H]1n1cnc2c(=O)[nH]c(N)nc21	-12.3	–	–	inactive	inactive	–
CC1(C)O[C@]23C[C@H]1C[C@H](OC(=O)c1ccoc1)[C@]2(C)[C@@H](OC(=O)c1ccoc1)CCC3(C)O (stereo partly drawn)	-5.34	–	–	inactive	inactive	–
CC1(C(=O)O)CCCC2(C)C3CC4C5CC3(CCC12)CC45C (stereo not drawn)	17.9	–	–	inactive	inactive	–
CC(=O)[C@@H]1CC[C@]2(C(=O)O)CC[C@]3(C)C(CCC4[C@@]5(C)CC[C@H](O)C(C)(C)C5CC[C@]43C)C12 (stereo partly drawn)	8.4	–	–	inactive	inactive	–
C[C@@H]1O[C@@H](O[C@H]2[C@@H]3C=CO[C@@H](O[C@@H]4O[C@H](CO)[C@@H](O)[C@H](O)[C@H]4O)[C@@H]3[C@@]3(CO)O[C@@H]23)[C@H](O)[C@H](OC(=O)/C=C/c2ccc(O)cc2)[C@H]1OC(=O)/C=C/c1ccc(O)cc1	-13	–	–	inactive	inactive	–
COc1cc(CCCO)ccc1O[C@@H]1O[C@H](CO)[C@@H](O)[C@H](O)[C@H]1O	-16.1	–	–	inactive	inactive	–
CCC(C)/C=C(C)/C=C/C1=CC2=C(Cl)C(=O)C(C)(O)C(=O)C2(O)C(OC)O1 (stereo not drawn)	28.2	–	–	inactive	inactive	–
C[C@@H]1O[C@@H](O[C@@H]2[C@@H](O[C@@H]3O[C@@H](C)[C@H](O[C@@H]4OC[C@H](O)[C@H](O[C@@H]5OC[C@@H](O)[C@H](O)[C@H]5O)[C@H]4O)[C@@H](O[C@@H]4OC[C@](O)(CO)[C@H]4O)[C@H]3O)[C@H](OC(=O)[C@]34CCC(C)(C)C[C@H]3C3=CCC5[C@@]6(C)C[C@H](O)[C@H](O[C@@H]7O[C@H](CO[C@@H]8OC[C@H](O)[C@H](O)[C@H]8O)[C@@H](O)[C@H](O)[C@H]7O)C(C)(C)C6CC[C@@]5(C)[C@]3(C)C[C@H]4O)OC[C@H]2O)[C@H](O)[C@H](O)[C@H]1O (stereo partly drawn)	-8.4	17% [at 11.2 µM]	8.86% [at 11.2 µM]	–	–	–
CC1CCCCN1S(=O)(=O)c1ccc(N2CCCC2=O)cc1 (stereo not drawn)	2.86	–	–	inactive	inactive	–
C[C@@H]1CCC/C=C/[C@H]2CC(=O)C[C@@H]2[C@@H](O)/C=C/C(=O)O1	9.82	–	–	inactive	inactive	–
C=C1CC2[C@]3(C)C(=C(O)C(=O)[C@@]2(C)[C@]2(C(=O)OC)C(=O)C(C)OC(=O)[C@@]12C)C(C)(C)C(=O)CC3O (stereo partly drawn)	18.3	–	–	inactive	inactive	–
CC12CCC(OC3OC(CO)C(O)C(O)C3OC3OC(CO)C(O)C(O)C3O)CC1CCC1C2CCC2(C)/C(=C3/COC(=O)C3)CCC12O (stereo not drawn)	-0.763	–	–	inactive	inactive	–
COC(=O)C1(O)C(OC(C)=O)CCC2C3(CC(c4ccoc4)OC3=O)C(C)=CCC21C(=O)OC (stereo not drawn)	9.82	–	–	inactive	inactive	–
C=CC1(C)C=C2C(=O)CC3C(C)(C)CCCC3(C(=O)O)C2(O)CC1 (stereo not drawn)	-15.3	–	–	inactive	inactive	–
CC(NC(=O)CC(=O)O)C(=O)Nc1ccccc1C(N)=O (stereo not drawn)	-3.05	–	–	inactive	inactive	–

SMILES	activation [1] [%]	activity change, negative = inhibition [2]	activity change, negative = inhibition [3]	Potency [2]	Potency [3]	Potency [1]
Cc1cnc(NC(=O)Nc2cc(Br)c(C)cc2OCC2CNCCO2)cn1 (stereo not drawn)	11.6	–	–	inactive	inactive	–
CC(C)(O)/C=C/C(=O)[C@](C)(O)[C@H]1[C@H](O)C[C@@]2(C)[C@@H]3CC=C4[C@@H](C=C(O[C@@H]5O[C@H](CO)[C@@H](O)[C@H](O)[C@H]5O)C(=O)C4(C)C)[C@]3(C)C(=O)C[C@]12C	-13.7	–	–	inactive	inactive	–
CCCNc1ccc2ncc(-c3ccc4[nH]ncc4c3)n2n1	–	–	–	inactive	inactive	2390 nM (active)
CC/C=C\[C@H](O)[C@H](O)C1=C(C)C(=O)[C@]2(O1)C(=O)N[C@@](OC)(C(=O)c1ccccc1)[C@@H]2O	-6.87	–	–	inactive	inactive	–
C[C@@]12C[C@]3(O)O[C@H](O1)[C@]1(COC(=O)c4ccccc4)[C@H]3C[C@@]12O[C@@H]1O[C@H](CO)[C@@H](O)[C@H](O)[C@H]1O	25	–	–	inactive	inactive	–
CC/C=C/CC1=C(CCCCCCCC(=O)O)CCC1=O	-17.9	–	–	inactive	inactive	–
COc1cc2c(cc1O)CC[C@H]1[C@@H]2CC[C@]2(C)[C@H](O)CC[C@@H]12	–	–	–	inactive	17800 nM (active)	1510 nM (active)
CC1(C)CC[C@]2(C(=O)O[C@@H]3O[C@H](CO)[C@@H](O)[C@H](O)[C@H]3O)CC[C@]3(C)C(=CCC4[C@@]5(C)CC[C@H](O[C@@H]6O[C@H](C(=O)O)[C@@H](O)[C@H](O[C@@H]7O[C@H](CO)[C@H](O)[C@H](O)[C@H]7O)[C@H]6O)C(C)(C)C5CC[C@]43C)C2C1 (stereo partly drawn)	-9.92	–	–	inactive	inactive	–
O=C(O)c1cccc(C(=O)CCC2OC(n3cnc4c(=O)[nH]cnc43)C(O)C2O)c1 (stereo not drawn)	15.3	–	–	inactive	inactive	–
CC1(CO)CCCC2(C)C3COC(=O)C3=CC(O)C12 (stereo not drawn)	-8.04	–	–	inactive	inactive	–
COc1ccc2c3ccnc4ccc(=O)n(c2c1)c43	17	–	–	inactive	inactive	–
COC(=O)C1=C2Nc3ccccc3C23CCN2CCCC(C(C)O)(C1)C23 (stereo not drawn)	18.8	–	–	inactive	inactive	–
COC(=O)[C@@H](NC(=O)[C@H](CC(C)C)NC(=O)N(Cc1ccccc1)C[C@@H](O)[C@H](Cc1ccccc1)NC(=O)OC(C)(C)C)C(C)C	19.7	-10% [at 11.2 µM]	16.3% [at 11.2 µM]	–	–	–
COc1c(OC2OC(CO)C(O)C(O)C2O)ccc(O)c1C(=O)OCc1ccccc1O[C@@H]1O[C@H](CO)[C@@H](O)[C@H](O)[C@H]1O (stereo partly drawn)	3.82	–	–	inactive	inactive	–
CC(C)CCNC(=O)[C@H](CC(C)C)NC(=O)[C@H]1O[C@@H]1C(=O)O	-9	–	–	inactive	inactive	–
